Laboratory results reported in PubChem BioAssay (Tox21).
Results filed as inconclusive are left out. Where a call stands in place of a potency, no number is given. Unmarked numbers belong to inactive results. Activity calls are given as the source filed them. Calls follow the shape of the dose curve; as a rule, active = well fitted curve in the direction sought with a large enough effect in the repeat runs; inconclusive = weak or mixed curves; inactive = no such curve, though single readings can be large; an effect the other way counts as inactive or inconclusive.

Experiment: A CellTox Green Cytotoxicity Assay to monitor cytotoxicity in HepG2 cells - 40 hour (AID 1224879); also: nearly all actives have a fitted effect of over 40% in size; also: potency is read from the fitted curve at half-maximal effect
Details: CellTox Green fluorescence; series mostly up to 76.8 µM
How it was run: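 Fluorescent DNA-binding dye, 600 HepG2 cells/well, 5 h preincubation then compound in DMSO; same plates read at 0–40 h, 37 C.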
For CC/C=C(\C)C=O, the Potency was “inactive”.
In the case of O=C(Nc1ccc([N+](=O)[O-])cc1)Nc1ccc([N+](=O)[O-])cc1 (tested in a mixture with another compound), the Potency is reported as 21.3 µM (active).
With O=C(NCc1ncc(C(F)(F)F)cc1Cl)c1c(Cl)cccc1Cl the Potency was 17.4 µM (active).
CCCCCCCCCCCCS(=O)(=O)Cl showed a cytotoxicity increase of -19.9% [at 15.8 µM].
For Cc1cccc2c1ccc1ccccc12, the Potency was “inactive”.
With CC(=O)CC(N)=O the Potency was “inactive”.
For CCc1cccc(C)c1N(C(=O)C(=O)O)C(C)COC (stereo not given), the Potency was “inactive”.
In the case of CCC(=O)OC/C=C(\C)CCC=C(C)C, the Potency is reported as “inactive”.
For CCCCC/C=C\C=C\C(=O)OCC, the Potency was 36.1 µM (active).
In the case of CCCC(C)C=O (stereo not given), the Potency is reported as “inactive”.
For CC(O)(c1ccc(Cl)cc1)c1ccc(Cl)cc1, the Potency was 49 µM (active).
With C=Cc1ccc(O)c(OC)c1 the Potency was “inactive”.
With c1ccc2cc3c4ccccc4c4ccccc4c3cc2c1 the Potency was 13.9 µM (active).

Experiment: qHTS RealTime-Glo MT Cell Viability Assay in HEK293 cells - 0 hour (AID 1224880); also: top concentration of the series differs between compounds; nearly all actives have a fitted effect of over 45% in size
Details: RealTime-Glo luminescence; series mostly up to 76.8 µM
How it was run: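 Measured as luminescence from the same continuously cultured HEK293 wells at successive time points (0, 8, 16, 24, 32, 40 h) after compound addition. Reagent present from seeding; dosing at 5 h; incubation 37 C.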
For O=C(Nc1ccccc1)c1cc(Cl)ccc1O, the Potency was “inactive”.
With C/C=C/C(=O)OCC(C)C the Potency was “inactive”.
With CC(C)(C)c1cc(CCC(=O)OCCSCCOC(=O)CCc2cc(C(C)(C)C)c(O)c(C(C)(C)C)c2)cc(C(C)(C)C)c1O the Potency was “inactive”.
In the case of C=Cc1ccncc1, the Potency is reported as “inactive”.
For O=C1CCCCCCCCCCCCCC1, the Potency was “inactive”.
For O=C1CCC/C=C\CCCCCCCCCC1, the Potency was “inactive”.
In the case of Brc1cc(Br)cc(Br)c1, the Potency is reported as “inactive”.
For N#Cc1ccc(C/C(=N/NC(=O)Nc2ccc(OC(F)(F)F)cc2)c2cccc(C(F)(F)F)c2)cc1, the Potency was “inactive”.
With CSc1nnc(C(C)(C)C)c(=O)[nH]1 the Potency was “inactive”.
With c1ccc2c(c1)-c1ccc3ccc4cccc5cc-2c1c3c45 the Potency was “inactive”.
For O=C(CCCCCCCCc1cccnc1)N1CCC(C=C(c2ccccc2)c2ccccc2)CC1, the Potency was “inactive”.
In the case of CCN(CC)c1ccc(C=O)c(O)c1, the Potency is reported as “inactive”.
In the case of CC(C=O)c1ccccc1 (stereo not given), the Potency is reported as “inactive”.
For C=CC(=O)O[C@H]1C[C@@H]2CC[C@@]1(C)C2(C)C, the Potency was “inactive”.
In the case of CCC1(C)C(=O)N(Cl)C(=O)N1Cl (stereo not given), the Potency is reported as “inactive”.
For CC/C=C(\C)C=O, the Potency was “inactive”.
For O=C(Nc1ccc([N+](=O)[O-])cc1)Nc1ccc([N+](=O)[O-])cc1 (tested in a mixture with another compound), the Potency was “inactive”.
For O=C(NCc1ncc(C(F)(F)F)cc1Cl)c1c(Cl)cccc1Cl, the Potency was “inactive”.
Work on CCCCCCCCCCCCS(=O)(=O)Cl yielded an activity change, negative = cytotoxicity of -1.06% [at 15.8 µM].
With Cc1cccc2c1ccc1ccccc12 the Potency was “inactive”.
For CC(=O)CC(N)=O, the Potency was “inactive”.
With CCc1cccc(C)c1N(C(=O)C(=O)O)C(C)COC (stereo not given) the Potency was “inactive”.
With CCC(=O)OC/C=C(\C)CCC=C(C)C the Potency was “inactive”.
For CCCCC/C=C\C=C\C(=O)OCC, the Potency was “inactive”.
For CCCC(C)C=O (stereo not given), the Potency was “inactive”.
With CC(O)(c1ccc(Cl)cc1)c1ccc(Cl)cc1 the Potency was “inactive”.
In the case of C=Cc1ccc(O)c(OC)c1, the Potency is reported as “inactive”.
In the case of Cc1cc(Br)ccc1NC(=O)CCl, the Potency is reported as “inactive”.
For CC(=O)[C@]1(O)Cc2c(O)c3c(c(O)c2[C@@H](O[C@H]2C[C@H](N)[C@H](O)[C@H](C)O2)C1)C(=O)c1ccccc1C3=O, the Potency was “inactive”.
With c1ccc2cc3c4ccccc4c4ccccc4c3cc2c1 the Potency was “inactive”.

Experiment: A CellTox Green Cytotoxicity Assay to monitor cytotoxicity in HEK293 cells - 32 hour (AID 1224881); also: nearly all actives have a fitted effect of over 40% in size; also: potency is read from the fitted curve at half-maximal effect
Details: CellTox Green fluorescence; series mostly up to 76.8 µM
How it was run: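 Homogeneous no-lysis format: HEK293 cell suspension mixed with CellTox Green reagent, seeded, incubated 5 h at 37 C/5% CO2, then dosed by pintool with compound in DMSO.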
In the case of O=C(Nc1ccccc1)c1cc(Cl)ccc1O, the Potency is reported as “inactive”.
In the case of C/C=C/C(=O)OCC(C)C, the Potency is reported as “inactive”.
With CC(C)(C)c1cc(CCC(=O)OCCSCCOC(=O)CCc2cc(C(C)(C)C)c(O)c(C(C)(C)C)c2)cc(C(C)(C)C)c1O the Potency was “inactive”.
With C=Cc1ccncc1 the Potency was “inactive”.
In the case of CCCCCN=C(N)N/N=C/c1c[nH]c2ccc(OC)cc12, the Potency is reported as 6.01 µM (active).
With O=C1CCCCCCCCCCCCCC1 the Potency was 43.6 µM (active).
In the case of N#Cc1ccc(C/C(=N/NC(=O)Nc2ccc(OC(F)(F)F)cc2)c2cccc(C(F)(F)F)c2)cc1, the Potency is reported as “inactive”.
With CSc1nnc(C(C)(C)C)c(=O)[nH]1 the Potency was “inactive”.
For CCOC(=O)OC(=O)OCC, the Potency was “inactive”.
In the case of CCCCCCCCCC[N+](C)(CCCCCCCCCC)CCC[Si](OC)(OC)OC, the Potency is reported as 24.5 µM (active).
With CCN(CC)c1ccc(C=O)c(O)c1 the Potency was “inactive”.
With COc1cc(/C=C/C(=O)CC(=O)/C=C/c2ccc(O)c(OC)c2)ccc1O the Potency was 39.2 µM (active).
In the case of CC(C=O)c1ccccc1 (stereo not given), the Potency is reported as “inactive”.
For CCC1(C)C(=O)N(Cl)C(=O)N1Cl (stereo not given), the Potency was “inactive”.
In the case of CN[C@H]1CC[C@@H](c2ccc(Cl)c(Cl)c2)c2ccc(S(N)(=O)=O)cc21, the Potency is reported as 24.5 µM (active).
For O=C(Nc1ccc([N+](=O)[O-])cc1)Nc1ccc([N+](=O)[O-])cc1 (tested in a mixture with another compound), the Potency was “inactive”.
With O=C(NCc1ncc(C(F)(F)F)cc1Cl)c1c(Cl)cccc1Cl the Potency was “inactive”.
Work on CCCCCCCCCCCCS(=O)(=O)Cl yielded a cytotoxicity increase of -1.06% [at 15.8 µM].
For CCc1cccc(C)c1N(C(=O)C(=O)O)C(C)COC (stereo not given), the Potency was “inactive”.
In the case of CCCC(C)C=O (stereo not given), the Potency is reported as “inactive”.
For CC(O)(c1ccc(Cl)cc1)c1ccc(Cl)cc1, the Potency was 49 µM (active).
For C=Cc1ccc(O)c(OC)c1, the Potency was “inactive”.
